Compound activity (PubChem BioAssay)
Vif-APOBEC3F blk = Vif-A3F binding inhibition; HeLa A3F-eYFP + Vif (tagged APOBEC3F with the HIV-1 protein that degrades it), YFP fluorescence increase; Potency, µM (doses to about 46.1 µM); hit rate 0.2% among 390,000; AID 602313; further: nearly all actives have a fitted effect of over 65% in size
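Fluorescence increase (Ex 488/Em 500-530) after overnight compound treatment at 37 deg C flags inhibition of Vif-driven A3F-eYFP loss in stable HeLa A3F-eYFP/Vif cells seeded overnight beforehand.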
GLS inhibitor = blocks human kidney-isoform glutaminase activity; O94925; GLS enzymatic activity, qHTS titration; Potency, µM (top dose mostly 45.5 µM), hits mostly inhibitors; hit rate 0.21% among 410,000
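Compounds were pin-transferred onto hKGA, after which L-glutamine (1 mM solution) and a detection mix of glutamate oxidase, HRP and Amplex Red were added. Initial and 30 min RT fluorescence reads were collected.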
PINK1 modulator = changes PINK1 expression. PINK1 immunofluorescence, high-content cytometry, 24 h. Potency, µM (top dose mostly 76.6 µM), actives largely listed as activators. hit rate 0.2% among 410,000. AID 624263; active means well fitted activation curve with a large enough effect; inconclusive means small, poorly fitted or top-dose-only effect; cell line not stated here; further: nearly all actives have a fitted effect of over 65% in size
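Cells are seeded, rested 12 hours, then given compound at five concentrations or DMSO for 24 hours. After fixation, blocking and antibody staining, PINK1 amount and mitochondrial localization are scored; CCCP serves as control.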
Vif-APOBEC3G blk = blocks the Vif interaction with human APOBEC3G; HeLa A3G-eYFP + Vif (tagged APOBEC3G with the HIV-1 protein that degrades it), YFP fluorescence, overnight; AID 602310; hit rate 0.076% among 410,000; Potency, µM (top dose mostly 46.1 µM), actives largely listed as inhibitors; further: nearly all actives have a fitted effect of over 60% in size
Target sequence (Q9HC16 whole entry, looked up): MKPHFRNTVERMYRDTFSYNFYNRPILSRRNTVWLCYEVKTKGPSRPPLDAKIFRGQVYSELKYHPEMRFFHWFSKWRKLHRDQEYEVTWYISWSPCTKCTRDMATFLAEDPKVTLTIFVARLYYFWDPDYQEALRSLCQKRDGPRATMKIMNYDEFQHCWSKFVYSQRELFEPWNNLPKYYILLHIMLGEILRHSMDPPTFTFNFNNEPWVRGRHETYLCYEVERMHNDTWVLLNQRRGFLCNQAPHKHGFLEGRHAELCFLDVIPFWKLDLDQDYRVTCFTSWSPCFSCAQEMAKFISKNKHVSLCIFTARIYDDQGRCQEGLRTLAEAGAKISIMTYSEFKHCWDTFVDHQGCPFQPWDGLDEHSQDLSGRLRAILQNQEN
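Read-out is eYFP fluorescence (Ex 488/Em 500-530) from Vif-expressing HeLa A3G-eYFP cells; more signal means A3G escaped Vif-mediated degradation. Cells plated overnight, compound pinned in, incubated overnight at 37 deg C.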
Epigenetic reg = derepresses silenced GFP reporter in murine cells. murine LDR cells, GFP reporter derepression, 30 h. Potency, µM (series often up to 53.9 µM), most hits filed as activators. hit rate 0.2% among 280,000. AID 1865; further: nearly all actives have a fitted effect of over 60% in size
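In this reporter-derepression format, murine cells bearing a silenced integrated CMV-GFP locus incubate with test compound (30 h, 37 C), then are washed and imaged; fluorescent objects of 20–120 um count as induced cells.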
Large screens that a line does not name were inactive. Hits are enriched below; roughly 0.7% of the tested compounds scored in any of these assays. Unless noted, the call rests on the fitted dose curve; in most records, active means well fitted curve in the direction sought with a large enough effect; inconclusive means small, poorly fitted or top-dose-only effect, or another doubt; inactive means no such curve, though single readings can be large; an effect the other way counts as inactive or inconclusive.

OCC[n+]1ccc(/C=C/c2c[nH]c3ccccc23)cc1	Vif-APOBEC3F blk 3.55µM, PINK1 modulator 39.8µM, Vif-APOBEC3G blk inconclusive
CC(C)n1nc(C(=O)Nc2nnc(SCc3c(Cl)cccc3Cl)s2)c2ccccc2c1=O	PINK1 modulator 5.6µM
CC(C)N1[N]C(=C2C=c3cc(O)ccc3=N2)c2c(N)ncnc21	none (no result: Vif-APOBEC3F blk, PINK1 modulator, Vif-APOBEC3G blk, Epigenetic reg)
COc1cc(N=Nc2cccc(S(N)(=O)=O)c2)c2ccccc2c1N	Vif-APOBEC3F blk 25µM, Vif-APOBEC3G blk inconclusive, Epigenetic reg 32µM
Cn1nnnc1SCC1=C(C(=O)O)N2C(=O)C(NC(=O)C(O)c3ccccc3)C2SC1 (stereo not drawn)	none (no result: Vif-APOBEC3F blk, GLS inhibitor, PINK1 modulator, Vif-APOBEC3G blk)
COCCC1CCCCN1Cc1nc(N2CCCC2)c2cc(OC)c(OC)cc2n1 (stereo not drawn)	none (no result: Vif-APOBEC3F blk, GLS inhibitor, Vif-APOBEC3G blk, Epigenetic reg)
COc1ccccc1CN1CCOc2ccc(C(C)(O)COc3ccccc3)cc2C1 (stereo not drawn)	none (no result: Vif-APOBEC3F blk, GLS inhibitor, Vif-APOBEC3G blk, Epigenetic reg)
C(=Cc1c[nH]c2ccccc12)c1ccc2ccccc2n1	Vif-APOBEC3F blk 25.1µM, PINK1 modulator inconclusive, Vif-APOBEC3G blk inconclusive (no result: Epigenetic reg)
CCN(CC)c1nc(C)c(C(=S)Nc2cc([N+](=O)[O-])ccc2Cl)s1	Vif-APOBEC3F blk 11.2µM
COc1cccc(C(=O)N(Cc2cc3cc4c(cc3nc2N(C)C)OCO4)CC2CCCO2)c1 (stereo not drawn)	none (no result: Vif-APOBEC3F blk, GLS inhibitor, Vif-APOBEC3G blk, Epigenetic reg)
COCc1ccc(C(=O)N2CCOc3c(cc(-c4cc(C)c5cccc(OC)c5n4)cc3OC)C2)o1	none (no result: Vif-APOBEC3F blk, GLS inhibitor, Vif-APOBEC3G blk, Epigenetic reg)
O=C(CN1C(=O)/C(=C/c2ccco2)SC1=S)Nc1ccc(O)c(C(=O)O)c1	none (no result: Epigenetic reg)
Cn1nnnc1SCC1=C(C(=O)O)N2C(=O)[C@@H](NC(=O)[C@H](O)c3ccccc3)[C@H]2SC1	GLS inhibitor 10µM
Cc1ccccc1C(=O)N1CCc2c(cnc(C)c2CNC(=O)CN2CCCCC2)C1	none (no result: Vif-APOBEC3F blk, GLS inhibitor, Vif-APOBEC3G blk, Epigenetic reg)
CCN(CC)C(=O)c1ccc(/C=C/c2c[nH]c3ccccc23)[n+](C)c1	Vif-APOBEC3F blk 12.6µM, Vif-APOBEC3G blk inconclusive, Epigenetic reg inconclusive
CCOC(=O)N1CCN(Cc2ccc3c(c2)CN(C(=O)c2ccc4ncccc4c2)CCO3)CC1	none (no result: Vif-APOBEC3F blk, GLS inhibitor, Vif-APOBEC3G blk, Epigenetic reg)
c1ccc2[nH]c(-c3ccnc4ccccc34)nc2c1	none
S=c1[nH]c(-c2ccccc2)cn1/N=C/c1ccncc1	GLS inhibitor 10µM
Cc1ncc2c(c1CNC(=O)c1ccc3c(c1)OCO3)CCN(C(=O)c1cnsn1)C2	none (no result: Vif-APOBEC3F blk, GLS inhibitor, Vif-APOBEC3G blk, Epigenetic reg)
c1cncc(-c2nc(NCc3cccs3)c3ccccc3n2)c1	Vif-APOBEC3F blk 17.8µM
O=C(NC(=S)Nc1c(Cl)cc(Cl)cc1Cl)c1ccccc1	Vif-APOBEC3F blk 4.5µM (no result: Epigenetic reg)
Cc1ccc2c(/C=C/c3c[nH]c4ccccc34)ccnc2c1C	Vif-APOBEC3G blk 11.2µM (no result: Vif-APOBEC3F blk, GLS inhibitor, PINK1 modulator, Epigenetic reg)
CCOC(=O)N1CCN(Cc2ccc3c(c2)CN(C(=O)c2sc(C)nc2C)CCO3)CC1	none (no result: Vif-APOBEC3F blk, GLS inhibitor, Vif-APOBEC3G blk, Epigenetic reg)
COc1ccc(CNc2cccc3[nH]c(C(F)(F)F)nc23)cc1OC	PINK1 modulator 25µM (no result: Epigenetic reg)
CC(=O)c1c(C)[nH]c(C(=O)Nc2ccc(Cl)c(S(=O)(=O)N(C)C)c2)c1C	none
Cc1cccc(NC(=S)NNc2ncc(C(F)(F)F)cc2Cl)c1	PINK1 modulator 20µM
COc1ccc(NC(=O)CC2C(=O)N(c3ccc(Cl)cc3)C(=S)N2CCc2ccncc2)cc1 (stereo not drawn)	none
CN1/C(=C\C=C(/C#N)C(=O)Nc2ccc(Cl)cc2)C(C)(C)c2ccccc21	Vif-APOBEC3F blk inconclusive, PINK1 modulator inconclusive, Vif-APOBEC3G blk 7.08µM, Epigenetic reg 22.4µM
CN1C=CC2=C(C#N)C(N)C(C#N)(C#N)C(c3ccccc3)C2C1 (stereo not drawn)	PINK1 modulator 11.2µM
COC(=O)c1c(OCc2ccccc2)cc(=O)n2c1CCN(Cc1cccc(C)n1)CC2	none (no result: Vif-APOBEC3F blk, GLS inhibitor, Vif-APOBEC3G blk, Epigenetic reg)
CC1CC(=O)C2=C(C1)OC(N)=C(C#N)C2c1coc2ccccc2c1=O (stereo not drawn)	Vif-APOBEC3F blk 11µM
CCOC(=O)C1CCN(S(=O)(=O)c2ccc(OCC(=O)OC)cc2)CC1	none (no result: PINK1 modulator)
CCOC(=O)c1c(/N=C/c2ccc(C)cc2O)sc2c1CCN(C)C2	GLS inhibitor 10µM
CC(C)OCCCn1c(=O)c2ccccc2n2c(CCC(=O)N3CCN(c4ccccn4)CC3)nnc12	none (no result: Epigenetic reg)
